# Data taken from PubChem BioAssay AID651808 (Broad Institute, 2012).
# Inconclusive results are not listed. Active and inactive are the calls of the source. The rule behind the calls is not given here.
# Assay: dose response, DH231 delta cqsS, luminescence, dry powder (AID 651808)
# Conditions: V. cholerae DH231 delta cqsS, luxCDABE luminescence, 6 h, stronger effect = higher value
smiles,measurement,setting,value
CCn1nnc(NCc2ccc(C)cc2)n1,max activity (light induction),"at 0.35 µM, test 2",39.1% (inactive)
CC(C)c1ccc(CNc2nnnn2C)cc1,max activity (light induction),"measured here: test 1 replicate run, at 0.0042 µM, test 1",39.1%
CCCn1nnnc1NCc1ccccc1Cl,max activity (light induction),"measured here: test 1 replicate run, at 0.35 µM, test 1",43.6%
